Screening data as filed in PubChem BioAssay.
DNA Pol III inh = DNA polymerase III holoenzyme inhibition; reconstituted DNA polymerase III holoenzyme replication, biochemical; Potency, µM (series often up to 57.1 µM); AID 603; hit rate 0.25% among 71,000
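Reconstituted *E. coli* holoenzyme (0.35 nM Pol III, 1 nM beta, 154 nM SSB, 2 nM primase) was preincubated with compound for 15 min at RT. Synthesis on 1.4 nM ssM13Gori ran 35 min, then was stopped with PicoGreen/EDTA and read as dsDNA fluorescence.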
YjeE inh = displaces an ADP probe from E. coli YjeE (TsaE) | purified YjeE enzyme, qHTS inhibition assay | Potency, µM | hit rate 0.05% among 71,000 | AID 605
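Fluorescence polarization of a BODIPY Texas Red–ADP probe (2 uM) bound to purified YjeE (10 uM) was read after 15 min room-temperature incubation with compounds. Loss of polarization marks inhibitors; ADP serves as titrated control.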
BRCT PPI green = inhibitors of human BRCA1 BRCT-phosphoprotein interaction (green fluorophore); BRCA1 BRCT-phosphopeptide binding, green fluorescence polarization; Potency, µM (series often up to 76.9 µM), most hits filed as inhibitors; hit rate 0.05% among 75,000; AID 875; P38398
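Fluorescence polarization: His-tagged BRCT (~35 kDa BRCA1 C-terminus, 250 nM) bound to 100 nM fluorescein-labeled phosphorylated 10-aa BACH1 peptide, pH 7.3 phosphate buffer with DTT and Tween 20. Compounds incubated 12 min at room temperature; inhibition read as lowered polarization.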
ERK AVP inh = blocks ERK signaling stimulated by vasopressin. HEK293-V1b, vasopressin-stimulated pERK AlphaScreen. Potency, µM (doses to about 57.5 µM), most hits filed as inhibitors. hit rate 0.99% among 72,000. AID 995; also: nearly all actives have a fitted effect of over 55% in size
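qHTS, compounds titrated on V1b-expressing HEK293 cells. Preincubation 30 min at 37C, vasopressin 25 nM for 5 min, lysis 10 min, bead incubation 5 hr at room temperature.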
BRCT inh red = BRCT-phosphoprotein interaction inhibition (red fluorophore). P38398. BRCT-phosphopeptide binding, red fluorescence polarization. Potency, µM (top dose mostly 76.9 µM), hits mostly inhibitors. hit rate 0.03% among 75,000. AID 892
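Rhodamine-labelled pBACH1 10-mer (100 nM) bound to BRCT domain (100 nM) at pH 7.3; compounds incubated 12 min room temperature, polarization read. Free peptide defines full inhibition; unlabelled decapeptide titrated as control.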
Large screens that a line does not name were inactive. Sampled rows, rich in hits. Any-hit rate of the full collection: about 1.2%. Calls follow the shape of the dose curve; as a rule, active = well fitted curve in the direction sought with a large enough effect; inconclusive = small, poorly fitted or top-dose-only effect, or another doubt; inactive = no such curve, though single readings can be large; an effect the other way counts as inactive or inconclusive.

O=C(c1cc(-c2ccc(O)cc2)on1)N1CCc2ccccc2C1	ERK AVP inh 32µM
O=C(CCCOc1ccc(Cl)cc1Cl)N1CCN(c2ccccn2)CC1	ERK AVP inh 40µM
O=C1CC(c2ccc3c(c2)OCO3)CN1 (stereo unspecified)	none
O=C(CCCCCNc1nc(=S)[nH]c2ccccc12)N1CCN(c2ccccn2)CC1	ERK AVP inh 13µM
CCCn1c(-c2ccc(F)cc2)nc2c(NCC(C)(C)CN(C)C)nc(C)nc21	none
c1ccc(-c2oc3ncnc(NCCN4CCOCC4)c3c2-c2ccccc2)cc1	ERK AVP inh inconclusive
CC(C)c1ccc2c(c1)CC[C@@H]1[C@@](C)(CN)CCC[C@@]21C	none (no result: BRCT PPI green, ERK AVP inh, BRCT inh red)
COc1cccc2c1C(=O)c1c(O)c3c(c(O)c1C2=O)C[C@](O)(C(=O)CO)C[C@H]3O[C@@H]1C[C@H](N)[C@H](O)[C@H](C)O1	DNA Pol III inh 0.79µM, BRCT inh red inconclusive
CCS(=O)(=O)N1CCN(c2cccc(C)c2C)CC1	ERK AVP inh inconclusive
CN1CCN(C(=O)CCCOc2ccc(Cl)cc2Cl)CC1	none (no result: DNA Pol III inh, YjeE inh, ERK AVP inh)
c1ccc(-c2oc3ncnc(NCCCn4ccnc4)c3c2-c2ccccc2)cc1	ERK AVP inh 25µM
CN(CCc1ccccn1)c1ccc2c(c1)Cc1ccccc1-2	none
O=C(CCCOc1ccccc1)N1CCN(c2ccccn2)CC1	ERK AVP inh 25µM
COc1ccc(-c2cc(-c3ccccc3O)[nH]n2)cc1OC	ERK AVP inh inconclusive
O=C(OC1Cc2c(O)cc(O)cc2OC1c1cc(O)c(O)c(O)c1-c1c(C2Oc3cc(O)cc(O)c3CC2O)cc(O)c(O)c1O)c1cc(O)c(O)c(O)c1 (stereo unspecified)	none (no result: DNA Pol III inh, YjeE inh)
COc1cccc2c1C(=O)c1c(O)c3c(c(O)c1C2=O)C[C@@](O)(C(=O)CO)C[C@H]3O[C@H]1C[C@@H](N)[C@H](O)[C@@H](C)O1.[W]	DNA Pol III inh inconclusive
O=C1OCC2=C1C(c1ccc3c(c1)OCO3)Sc1ccccc1N2 (stereo unspecified)	ERK AVP inh 20µM
C/C(CCC(=O)OC[C@@H]1O[C@H](C#Cc2ccccc2)C=C[C@@H]1Oc1ccc(C)cc1)=N/O[C@@H](C)c1cn([C@H](CO)Cc2ccccc2)nn1	none (no result: DNA Pol III inh, YjeE inh)
CC(C)(C)C(=O)NC(c1ccc(Cl)cc1)[C@]1(C)C[C@H]1C1CCCCC1 (stereo partly specified)	none
Oc1cc(O)c2c(c1)O[C@@H](c1ccc(O)c(O)c1)[C@H](O[C@@]1(c3cc(O)c(O)c(O)c3)Oc3cc(O)cc(O)c3[C@H](O)[C@@H]1O)C2	DNA Pol III inh 1µM
Cc1ccc2oc(-c3cccc(NC(=O)C4CCCO4)c3)nc2c1 (stereo unspecified)	none
O=C(Nc1ccc(Cl)cc1C(=O)O)c1ccc2c(c1)C(=O)N(Cc1ccco1)C2=O	DNA Pol III inh 32µM
Cc1ccc(S(=O)(=O)Oc2ccc(N=Nc3ccc(-c4ccc(N=Nc5c(O)ccc6cc(S(=O)(=O)O)cc(S(=O)(=O)O)c56)c(C)c4)cc3C)cc2)cc1	DNA Pol III inh 32µM, ERK AVP inh 25µM
c1ccc2c(c1)Cc1cc3ccccc3nc1-2	ERK AVP inh 13µM
COc1ccc(-c2noc(CSc3nc(N)c(-c4ccccc4)c(=O)[nH]3)n2)cc1	ERK AVP inh 13µM
Cc1cc(C)n2nc(SCc3ncc(-c4ccccc4)o3)nc2n1	none
COc1ccc(-c2cc(-c3cc(F)ccc3O)[nH]n2)cc1OC	ERK AVP inh 32µM
c1cn(-c2ccnc(-c3ccc4c(c3)OCO4)n2)cn1	ERK AVP inh 20µM
COc1ccc(-c2nc3cnc(N4CCOCC4)nc3n(C[C@H]3CCCO3)c2=O)cc1	ERK AVP inh inconclusive
O=C(Nc1cccc(-c2nc3cc(Cl)ccc3o2)c1)C1CCCO1 (stereo unspecified)	ERK AVP inh 20µM
c1ccc(-c2cnc(CSc3ncnc4sccc34)o2)cc1	DNA Pol III inh inconclusive, ERK AVP inh 32µM
Cc1cc(O)c(-c2cc(C(=O)Nc3ccc(S(=O)(=O)N4CCOCC4)cc3)[nH]n2)cc1C	ERK AVP inh 25µM
N.N.N.N.N.N.N.N.N.N.N.N.N.N.O.O.[Ru].[Ru].[Ru]	DNA Pol III inh 32µM, YjeE inh 79µM, ERK AVP inh 16µM
